Test results taken from PubChem BioAssay (NCI).
Several values for one entry are separate records, joined by “and”; a condition that tells them apart may be missing. Identical values can stand only once. The panel holds about 83,000 compounds, 20% with a hit somewhere; the sample as a whole holds those more often.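 96-well plates, one dose, 48 hours. Percent growth reported; active if below 10.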 Values without a mark were called inactive. Activity calls are given as the source filed them. Where a SMILES comes first, the peptide text is derived from it.

Tests used:
Assay in all cases: NCI-60 one-dose screen, 48 h (100 = growth as untreated, 0 = no growth, -100 = all killed)
[1] = system: SR leukemia; conditions: 10 µM unless noted
[2] = system: OVCAR-8 ovarian; conditions: 10 µM unless noted
[3] = system: OVCAR-5 ovarian; conditions: 10 µM unless noted
[4] = system: OVCAR-4 ovarian; conditions: 10 µM unless noted
[5] = system: SK-OV-3 ovarian; conditions: 10 µM unless noted
[6] = system: IGROV1 ovarian; conditions: 10 µM unless noted
[7] = system: OVCAR-3 ovarian; conditions: 10 µM unless noted
[8] = system: HS 578T breast; conditions: 10 µM unless noted
[9] = system: NCI/ADR-RES ovarian; conditions: 10 µM unless noted
[10] = system: T-47D breast; conditions: 10 µM unless noted
[11] = system: BT-549 breast; conditions: 10 µM unless noted
[12] = system: MDA-MB-435 melanoma; conditions: 10 µM unless noted
[13] = system: SW-620 colon; conditions: 10 µM unless noted
[14] = system: MCF7 breast
[15] = system: HCT-116 colon; conditions: 10 µM unless noted
[16] = system: HCC-2998 colon; conditions: 10 µM unless noted
[17] = system: KM12 colon; conditions: 10 µM unless noted
[18] = system: RPMI-8226 leukemia; conditions: 10 µM unless noted

SMILES	growth [1]	growth [2]	growth [3]	growth [4]	growth [5]	growth [6]	growth [7]	growth [8]	growth [9]	growth [10]	growth [11]	growth [12]	growth [13]	growth ([14]; 10 µM unless noted)	growth [15]	growth [16]	growth [17]	growth [18]	growth ([14]; 10 µM)	growth ([14]; 100 µM)
N#CC(C#N)N=Nc1ccc(Cl)cc1	53.7%	62.1%	72.6%	10.1%	45.8%	69.4%	15.2%	81.8%	72.2%	-0.279% (active)	77.1%	79.6%	15%	27.3%	16.9%	75.3%	85.9%	–	–	–
CCCCOC(=O)/C=C\C(=O)NC(N)=O	-22.3% (active)	71.1%	93.1%	93.4%	111%	74.1%	87.7%	99.1%	90.8%	60.4%	63.5%	–	57.1%	81.1%	80.1%	108%	106%	39.5%	–	–
O=CN1CCCCC1	119%	117%	104%	108%	113%	124%	112%	114%	103%	109%	97.3%	107%	102%	97.6%	104%	105%	100%	–	–	–
CC(=O)Nc1ccc(S(N)(=O)=O)cc1	117% and 105%	99.5% and 97.6%	106% and 102%	99.4% and 105%	95.4% and 99.8%	99.5% and 97.1%	110% and 116%	96.3% and 113%	102% and 104%	87.7% and 100%	104%	97.4% and 96.3%	96.7% and 104%	91.8% and 93.3%	94.2% and 93.6%	108%	109% and 108%	95.6% and 111%	–	–
c1ccc2c(c1)OC1OC2Oc2ccccc21	76.1%	104%	103%	105%	102%	97%	101%	92.9%	95.7%	100%	93.2%	–	96.9%	107%	113%	105%	87.3%	106%	–	–
COc1ccc(N/C=C/C2=[N+](C)c3ccccc3C2(C)C)c(OC)c1	101%	93.6%	106%	91.7%	90.7%	106%	93.6%	99.9%	92.8%	89.5%	89.3%	95%	92.7%	87.7%	88.8%	98.4%	103%	–	–	–
NC(Cc1ccccc1)C(=O)NC(Cc1ccccc1)C(=O)O (stereo not drawn) (H-Phe-Phe-OH; configuration not given here)	97.4% and 102%	101% and 99.7%	99% and 95.1%	102% and 100%	97.6% and 110%	99.7% and 103%	108% and 111%	98.3% and 112%	105% and 107%	89.3% and 91.7%	108% and 106%	109% and 99.7%	102% and 108%	98.9% and 94.3%	103% and 100%	112%	105% and 107%	–	–	–
CCCCNc1ccc(Nc2ccccc2)cc1	62.3%	74.2%	103%	39%	–	58.7%	66%	105%	86.4%	34%	49.7%	71.8%	84.3%	67.3%	47.9%	92%	66%	-25% (active)	–	–
CC(C)(O)C(=O)O	119%	109%	99.7%	105%	97.9%	101%	109%	102%	111%	100%	103%	107%	110%	93.8%	100%	119%	107%	–	–	–
NC(Cc1c[nH]c2ccccc12)C(=O)O (stereo not drawn)	53.3% and 105%	58.3% and 93.5%	91.7% and 103%	108% and 102%	106% and 105%	105% and 120%	120% and 107%	115% and 95.3%	105% and 111%	110%	113% and 102%	98.9% and 105%	111% and 95.9%	105% and 98.5%	91.4% and 86.7%	103% and 101%	108% and 109%	86.6% and 103%	–	–
O=C(O)/C=C\C(=O)Nc1cccc2ccccc12	103% and 70.2%	102% and 105%	100% and 104%	92.2% and 115%	92% and 103%	74.9% and 129%	90.1% and 113%	105% and 104%	110% and 104%	120% and 107%	84.4% and 91.7%	–	99.5% and 106%	97.3% and 101%	103% and 101%	118% and 96.8%	89.8% and 106%	81.8% and 95.4%	–	–
O=C(Cc1ccccc1)c1ccc(O)c(Cl)c1	10.2%	43.4%	65.6%	63.5%	101%	60.4%	12.4%	37.4%	28.5%	43.9%	45.3%	–	22.1%	20.4%	27%	43.4%	51.4%	-6.77% (active)	–	–
COc1ccc2cc1Oc1ccc(cc1)C[C@H]1c3cc(c(OC)cc3CCN1C)Oc1c(OC)c(OC)cc3c1[C@H](C2)N(C)CC3	–	–	–	–	–	–	–	–	–	–	–	–	–	–	–	–	–	–	52.7%	98.3% and 67.5%
